Compound activity deposited in PubChem BioAssay by National Center for Advancing Translational Sciences (NCATS).
Only a selection was taken, and hits are over-represented in it overall.
Cruzain Triton = blocks cruzain activity in presence of Triton detergent; P25779; purified cruzain, Z-FR-AMC fluorescence, 0.01% Triton; Potency, µM, usual class: inhibitors; actives 0.43% (n = 200,000); note: nearly all actives have a fitted effect of over 40% in size
Target sequence (P25779 123-467 limits assumed): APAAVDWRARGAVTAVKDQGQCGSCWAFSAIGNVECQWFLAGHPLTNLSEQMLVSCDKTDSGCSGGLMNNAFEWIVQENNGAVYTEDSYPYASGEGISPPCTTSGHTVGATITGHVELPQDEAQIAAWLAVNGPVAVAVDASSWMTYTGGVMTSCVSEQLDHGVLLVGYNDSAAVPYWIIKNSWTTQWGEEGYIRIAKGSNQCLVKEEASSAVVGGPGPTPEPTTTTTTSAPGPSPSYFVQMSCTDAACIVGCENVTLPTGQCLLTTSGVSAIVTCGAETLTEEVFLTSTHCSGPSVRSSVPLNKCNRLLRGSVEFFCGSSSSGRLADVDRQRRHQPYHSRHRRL
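In this qHTS format, compounds are incubated with 1.5 nM cruzain for 15 min at room temperature before 2 uM Z-FR-AMC is added. Release of AMC is followed at 360/450 nm, and progress is taken as the 60 s fluorescence difference.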
NS1 inh = inhibitors of influenza NS1 protein function | actives 0.4% (n = 270,000) | AID 2326 | Potency, µM (doses to about 46.1 µM); calls by dose curve; note: actives are rising curves; nearly all actives have a fitted effect of over 50% in size
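Recovery from NS1-induced slow growth read by OD600 in budding yeast switched to galactose assay medium (pH 6.0, -URA) at 1:100 dilution. Compound 23 nl per well; the matching strain lacking NS1 serves as control.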
Cruzain inh noDet = cruzain (T. cruzi) inhibition without detergent. AID 1476. P25779. Potency, µM, actives largely listed as inhibitors. actives 2.3% (n = 200,000). purified cruzain, Z-FR-AMC fluorescence, no detergent; note: nearly all actives have a fitted effect of over 40% in size
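Purified cruzain at 1.5 nM, pre-incubated 15 min with compound at room temperature in 100 mM sodium acetate pH 5.5, 5 mM DTT, 0.00005% Triton X-100. Reaction started with 2 uM Z-FR-AMC; AMC fluorescence increase over 60 s gives rate.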
Numbers stand for hits; . = inactive; ? = inconclusive; / = no result shown; ! = not active in a repeat. Unless noted, calls come from the whole dose curve; as a rule, active = well fitted curve in the direction sought with a large enough effect; inconclusive = small, poorly fitted or top-dose-only effect, or another doubt; inactive = no such curve, though single readings can be large; an effect the other way counts as inactive or inconclusive.

SMILES	Cruzain Triton	NS1 inh	Cruzain inh noDet
Cc1cccc(CSc2nc3sc(C)c(C)c3c(=O)n2Cc2ccco2)c1	.	.	?
CCOC(=O)CC(NC(=O)c1cc2cc(Cl)ccc2oc1=O)c1ccc(C)cc1 (stereo not drawn)	.	/	.
O=C(O[C@@H]1Cc2c(O)cc(O)cc2OC1c1ccc(O)c(O)c1)c1cc(O)c(O)c(O)c1 (stereo partly drawn)	.	/	.
COc1ccc(-c2cc(C(F)(F)F)n3nc(C(=O)Nc4ccccc4SC)cc3n2)cc1OC	.	/	.
Cc1ccc(C)c(N(C)C(=O)c2cn(C)c(=O)c3ccccc23)c1	.	/	.
O=C(NCc1cccc(Cl)c1)c1cc2ccc3cccnc3c2[nH]1	.	/	.
CCn1c(C(=O)NCc2ccc(OC)cc2)cc2sc(Cl)cc21	.	/	.
O=C(CNc1ccc2ccccc2c1)N/N=C/c1cc2ccccc2nc1Cl	.	.	25µM
NC(=O)/N=N/C(N)=O	.	/	.
COc1ccc(S(=O)(=O)N(CC(=O)NN=C2CCN(C)CC2)c2ccc(C)cc2)cc1OC	/	.	/
Cc1ccc(OCC(=O)Nc2ccc(O)c(-c3nc4ccccc4o3)c2)cc1	.	.	4µM
COc1ccc(/C=N/NS(=O)(=O)c2ccc(C)cc2)cc1OC(=O)c1ccccc1	.	.	?
COc1ccccc1NC(=O)c1ccc(CN(c2cc(Cl)ccc2C)S(=O)(=O)c2ccccc2)cc1	.	.	13µM
Cc1nc(NC(=O)c2ccc([N+](=O)[O-])cc2Cl)sc1C(=O)N(C)C	16µM	.	.
O=C(N/N=C\c1ccc2c(c1)CCC2)c1ccccc1O	.	.	.
CCN(C(=O)C1CCN(S(=O)(=O)c2cc(Br)cc3c2N(C(C)=O)CC3)CC1)c1cccc(C)c1	.	/	?
Cc1ccc(C)c(NC(=O)CSc2nnc([C@@H](N)Cc3c[nH]c4ccccc34)o2)c1	?	?	25µM
O=C(Nc1nc(-c2cc(Cl)sc2Cl)cs1)c1ccc(Br)s1	.	.	7.9µM
CC1Cc2cc(S(=O)(=O)CCC(=O)Nc3ccc(Cl)cc3F)ccc2N1C(=O)C1CC1 (stereo not drawn)	.	/	.
CCOc1ccc2c(c1)c(=O)c(C(=O)c1ccc(CC)cc1)cn2CC(=O)Nc1ccccc1C	.	/	.
CCCCOc1ccc(S(=O)(=O)Nc2ccc(-c3ccc(N4CCCCCC4)nn3)cc2)cc1	.	/	.
COc1ccc(CNC(=O)Cn2c(SCC(=O)Nc3ccc(OC)cc3)nc3ccccc32)cc1	.	/	.
CCOc1ccc(CN2C(=O)c3ccccc3Sc3ccc(C(=O)NC4CCC(C)CC4)cc32)cc1 (stereo not drawn)	.	/	5µM
COc1ccccc1CNC(=O)CCCn1nc(C)c2sc3ccccc3c2c1=O	.	/	10µM
COc1ccc(-c2csc(-n3ncc(-c4cccs4)c3N)n2)cc1	.	.	1.6µM
SMILES	Cruzain Triton	NS1 inh	Cruzain inh noDet
CCS(=O)(=O)n1nc(-c2ccco2)nc1NCc1ccc(C(C)C)cc1	.	/	?
COc1cccc([C@@H]2Oc3ccc(Br)cc3C(=O)[C@H]2OC(=O)NS(=O)(=O)c2ccc(F)cc2)c1	.	/	.
Nc1ccc(S(=O)(=O)O)cc1	.	/	.
CCOC(=O)C1=C(CP(=O)(c2ccccc2)c2ccccc2)NC(=O)NC1c1ccc(OC)cc1 (stereo not drawn)	.	.	.
O=C(NC(=S)Nc1ccc(N2CCOCC2)cc1)c1ccc2c(c1)OCCO2	.	.	.
O=C(Nc1ccc(F)c(Cl)c1)C1CCCN1S(=O)(=O)c1ccc(F)cc1 (stereo not drawn)	.	/	.
Cc1ccc(NC(=O)CSc2nc3nc(C)c(Cc4ccccc4)c(C)n3n2)cc1	.	/	.
O=C(/C=C/c1cccs1)Nc1ccc(N2CCOCC2)c(S(=O)(=O)Nc2cc(Cl)ccc2Cl)c1	.	.	5.01µM
CC(C)C[C@H]1C(=O)N2CCC[C@@H]2[C@@]2(O)O[C@](NC(=O)[C@@H]3C=C4c5cccc6[nH]cc(c56)C[C@@H]4N(C)C3)(C(C)C)C(=O)N12	.	/	.
COc1ccc2cc(C(=O)NCc3ccc4c(c3)CCN4C(=O)c3ccc(C)cc3)[nH]c2c1	.	/	13µM
CCCN1CCc2nc(N3CCN(c4ncccn4)CC3)ncc2C1	.	/	.
COc1c(Cl)cc(C(=O)Nc2cccc(-c3nc4ccccc4[nH]3)c2)cc1Cl	.	/	?
Cc1cccc(NC(=O)c2cc(NC(=O)C3CC=CCC3C(=O)O)ccc2N2CCOCC2)c1 (stereo not drawn)	.	?	.
CN(C)c1ccc(N=Cc2nc(-c3ccccc3)oc2OC(=O)c2cccc(Cl)c2)cc1	.	.	20µM
COc1cc(CCN2C(=O)N[C@@H](c3ccccc3)C(C(C)=O)=C2C)cc(OC)c1OC	.	/	.
CCC(CC)C(=O)Nc1ccc(C(=O)OCc2cc(=O)n3nc(C4CC4)sc3n2)cc1	.	/	.
Cc1ccc(NC(=O)CN2C(=O)S/C(=C/c3ccncc3)C2=O)cc1	/	.	/
Cc1c(Cc2ccc3c(c2)OCO3)sc(NC(=O)c2ccc3ccccc3c2)c1C(N)=O	.	.	10µM
C/C(=N\Nc1nc(C)cc(-c2ccccc2)n1)c1ccccc1	/	.	/
COc1ccc(NC(=O)Cn2nnc(C(=O)NCc3cccs3)c2N)cc1Cl	/	.	/
Cc1ccc2nc(-c3ccc(NC(=O)COC(=O)c4ccc(Br)o4)cc3)sc2c1	.	.	13µM
CCOC(=O)c1ccc(NC(=O)Cc2noc3ccc(C)cc23)cc1	.	/	.
OCCSCc1ccccc1	.	.	.
Cc1ccc(OCCSc2nc3ccc(NC(=O)c4cccs4)cc3s2)cc1	.	/	.
COCCCNc1oc(/C=C/c2cc(OC)c(OC)c(OC)c2)nc1C#N	25µM	/	20µM
SMILES	Cruzain Triton	NS1 inh	Cruzain inh noDet
COc1ccccc1NS(=O)(=O)c1cc(NC(=O)c2cccs2)ccc1N1CCCCC1	.	?	10µM
COc1cccc(CNC(=O)CN2C(=O)N(c3cccc(Cl)c3)S(=O)(=O)c3ccccc32)c1OC	.	/	.
Cc1cc(C(=O)CSc2nnc(-c3cccs3)o2)c(C)n1-c1ccccc1	.	.	25µM
O=C1NC(=O)/C(=C\c2ccccc2Oc2ccc(F)c(F)c2)S1	.	.	25µM
Cc1cccc(C(C)C)c1NC(=O)COC(=O)c1cccc(S(=O)(=O)N2CCc3ccccc3C2)c1	.	.	25.1µM
O=C(/C=C/c1cccs1)Nc1ccc(N2CCOCC2)c(S(=O)(=O)Nc2ccccc2Cl)c1	.	.	25.1µM
O=C(Nc1cccc(F)c1)C1CCN(S(=O)(=O)c2ccc3[nH]c4c(c3c2)CCCCC4)CC1	.	/	16µM
Cc1cccc(N2C(=O)/C(=C\c3ccc(OC(F)F)cc3)c3ccccc3C2=O)c1	.	.	.
COc1ccccc1NS(=O)(=O)c1cc(NC(=O)c2sccc2C)ccc1N1CCOCC1	/	.	/
COc1ccc(NC(=O)CC2C(=O)N(c3ccc(C)cc3)C(=O)N2Cc2ccc(C)cc2)cc1 (stereo not drawn)	.	/	.
CC(C)Sc1nc(SCC(=O)NCc2ccco2)c2c3c(sc2n1)COC(C)(C)C3	25µM	.	25µM
CN(c1ccccc1)S(=O)(=O)c1ccc(Cl)c(C(=O)Nc2nn[nH]n2)c1	/	.	/
CC(C)Sc1nnc([C@@H](N)Cc2c[nH]c3ccccc23)o1	.	.	.
CC(=O)c1nn(-c2ccc(Br)cc2)cc1C(=O)c1ccccc1	.	.	?
C/C(CC(=O)Nc1ccc(OCc2ccccc2)cc1)=N\NC(=O)C(=O)Nc1ccc(C)c(Cl)c1	.	.	7.94µM
CC(=O)Nc1ccc(C2=NNC(=Nc3cccc(S(=O)(=O)N(C)C)c3)SC2)cc1	/	.	/
COc1cc2oc(=O)c(CC(=O)NCc3ccc(OC)c(OC)c3)c(C)c2cc1Cl	.	/	.
O=C(/C=C/c1ccco1)Nc1ccc(Cl)c(S(=O)(=O)N2CCOCC2)c1	/	.	/
Cc1ccc(Nc2c(-c3c[nH]c4ccccc34)nc3cc(C)ccn23)cc1	.	/	?
Cc1ccc(NC(=O)CS(=O)(=O)c2nc(-c3ccc(C)cc3)cn2-c2ccc(C)cc2)cc1	.	/	12.6µM
